Data on 27 molecules can be found in PubChem BioAssay (NCATS).

Unmarked numbers belong to inactive results. The call rests on the fitted dose curve; in most records, active means well fitted activation curve with a large enough effect; inconclusive means small, poorly fitted or top-dose-only effect; inactive means no such curve, though single readings can be large or run the other way.

Chain of Cytochrome P450 3A4 (Homo sapiens) (P08684 whole entry, looked up): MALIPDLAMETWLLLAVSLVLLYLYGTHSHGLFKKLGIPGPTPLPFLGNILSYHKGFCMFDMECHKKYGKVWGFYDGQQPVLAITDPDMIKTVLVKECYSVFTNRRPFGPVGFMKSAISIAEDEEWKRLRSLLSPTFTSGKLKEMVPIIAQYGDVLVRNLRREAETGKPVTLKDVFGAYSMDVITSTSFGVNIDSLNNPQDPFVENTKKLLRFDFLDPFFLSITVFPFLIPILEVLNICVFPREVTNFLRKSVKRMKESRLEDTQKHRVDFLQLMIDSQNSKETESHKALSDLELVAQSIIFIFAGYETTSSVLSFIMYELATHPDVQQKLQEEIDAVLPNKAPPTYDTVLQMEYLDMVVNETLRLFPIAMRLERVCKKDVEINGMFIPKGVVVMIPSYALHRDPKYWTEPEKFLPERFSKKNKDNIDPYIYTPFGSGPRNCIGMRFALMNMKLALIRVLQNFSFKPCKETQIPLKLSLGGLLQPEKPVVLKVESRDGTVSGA

This assay concerns the target Cytochrome P450 3A4 (Homo sapiens) (UniProt P08684). Nature of the assay: qHTS Assay for Activators of Cytochrome P450 3A4 (AID 885). Further: nearly all actives have a fitted effect of over 65% in size. Conditions: recombinant CYP3A4, Luciferin-PPXE luminescence, 60 min; series mostly up to 57.1 µM; activity change, positive = activation: at the top concentration. In short, it runs like this: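 Using 20nM recombinant human CYP3A4 in potassium phosphate (200mM), substrate Luciferin-PPXE at 25uM, luminescent luciferin detection followed a 60-min RT NADPH reaction; data scaled to 57 uM ketoconazole.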
(Quantitative high-throughput screening tests each substance at several concentrations.)
For the molecule `O=C1[C@H]2[C@H]3[C@H](O)[C@H](O)C/C(=N/OCc4ccccc4)[C@H]3CC[C@@H]2C(=O)N1Cc1ccc2c(c1)OCO2`, the activity change, positive = activation was -96.1% [at 11.4 µM].

As for `COC(=O)[C@@H]1C[C@@]2(O)[C@H](O)[C@H](O)[C@H](O)C[C@H]2N1Cc1ccc(-c2ccccc2)cc1`, the “activity change, positive = activation” value was -55.8%.

For the molecule `CC(C)Cn1c(N)c(C(=O)COC(=O)c2cc(C(F)(F)F)nc3c(C(F)(F)F)cccc23)c(=O)n(C)c1=O`, the “activity change, positive = activation” value was -41.9%.

`COC(=O)C/C=C\[C@@H](C)[C@@H](/C=N\O[C@@H](C)CN1CCCc2nc(C)c(C)cc21)OC`: the activity change, positive = activation was -59.1% [at 11.4 µM].

`CC(C)CO/N=C1/C[C@@H](O)[C@@H](O)[C@@H]2[C@@H]3C(=O)N(Cc4ccc5c(c4)OCO5)C(=O)[C@H]3CC[C@@H]12`: the activity change, positive = activation was -50.2% [at 11.4 µM].

With `COc1ccc(COC(=O)N/N=C2/C[C@@H](O)[C@@H](O)[C@@H]3[C@@H]4C(=O)N([C@@H](C)c5ccccc5)C(=O)[C@H]4CC[C@H]23)cc1`, the activity change, positive = activation was -54.4% [at 11.4 µM].

As to `CO[C@@H]1COC(=O)CC=C[C@@H](C)[C@@H]2C=C[C@H](O)[C@@H](COC(=O)C/C=C\[C@H]1C)O2`, the activity change, positive = activation is -43.1% [at 11.4 µM].

Regarding `CC(=O)N1CC=CC1(CC(C)C)C(=O)NCc1ccccn1` (configuration not stated), the “activity change, positive = activation” value was -48.3%.

`COC(=O)NC(/C(C(=O)OC)=C(\C)NCc1ccccc1)c1ccccc1` (configuration not stated): the activity change, positive = activation is -30.2% [at 11.4 µM].

For `COC(=O)C/C=C\[C@@H](C)[C@@H](/C=N\OC[C@@H](C)[C@H](OCc1ccccc1)C(C)C)OC`, the activity change, positive = activation was -33% [at 11.4 µM].

On to `COC(=O)c1cccc(C23CC4(C2)[C@H](CN(Cc2ccc(C(F)(F)F)cc2)[C@@H]4c2ccccc2)C3c2ccc(C(F)(F)F)cc2)c1` (some centres not stated), for which the “activity change, positive = activation” value was -34.6%.

For `FC(F)(F)c1ccc(CN2C[C@@H]3C(c4ccc(C(F)(F)F)cc4)C4(c5ccccc5)CC3(C4)[C@H]2c2ccccc2)cc1` (some centres not stated), the “activity change, positive = activation” value is -40.3%.

As to `CC(C)=CCC/C(C)=C/CO/N=C1/C[C@@H](O)[C@@H](O)[C@@H]2[C@@H]3C(=O)N(C[C@@H]4CCCO4)C(=O)[C@H]3CC[C@H]12`, the activity change, positive = activation is -35.7% [at 11.4 µM].

For the molecule `CCC1=C2CC[C@H]3C(=O)NC(=O)[C@H]3[C@H]2[C@@]2(C)C(=NCC3CC3)OC(=O)N2C1=O`, the “activity change, positive = activation” value is -41.2%.

For the molecule `COC(=O)[C@@H]1C[C@H]2CC[C@H](O)C[C@H]2N1Cc1ccc(C(F)(F)F)cc1`, the “activity change, positive = activation” value was -52.4%.

Turning to `Nc1cc(=O)[nH]c(=O)n1Cc1ccccc1`, the “activity change, positive = activation” value is -32.1%.

Consider `COC(=O)c1cccc(C23CC4(C2)[C@H](CN(Cc2ccc(C(F)(F)F)cc2)[C@@H]4c2ccccc2)C3c2ccc(Cl)nc2)c1` (some centres not stated), for which the “activity change, positive = activation” value is -32.7%.

As to `COc1ccc(COC(=O)N/N=C2/C[C@@H](O)[C@@H](O)[C@@H]3[C@H]4C(=O)N(c5ccc(F)cc5F)C(=O)[C@@H]4CC[C@H]23)cc1`, the activity change, positive = activation is -51.6% [at 11.4 µM].

Take `COC(=O)[C@@H]1C[C@@]2(O)[C@H](O)[C@H](O)[C@H](O)C[C@H]2N1Cc1c(F)cccc1Cl`: the “activity change, positive = activation” value is -36.9%.

With `COC(=O)[C@@H]1CC[C@H](C)[C@@H](c2ccc(C)cc2)N1C(=O)c1ccc(/C=N\O[C@@H](C)c2cn([C@H]3COC[C@H]3O)nn2)cc1`, the activity change, positive = activation was -43.4% [at 11.4 µM].

For `COc1ccc(O[C@H]2C=C[C@@H](c3ccccc3)O[C@@H]2CON=C(C)C)cc1`, the activity change, positive = activation was -40.2% [at 11.4 µM].

Regarding `CCCC[C@@H]1CN2[C@H](c3ccc(Br)cc3)[C@@H](C)CC[C@H]2C(=O)O1`, the activity change, positive = activation is -59.6% [at 11.4 µM].

For `CO[C@@H]1COC(=O)C/C=C\[C@@H](C)[C@@H]2C=C[C@H](O)[C@@H](COC(=O)CCC[C@H]1C)O2`, the activity change, positive = activation is -44.8% [at 11.4 µM].

With `Cn1c(N)c(C(=O)COC(=O)c2cc(-c3ccccc3)nc3ccccc23)c(=O)n(Cc2ccccc2)c1=O`, the “activity change, positive = activation” value is -47.3%.

As to `O=C(O)c1sccc1S(=O)(=O)Nc1ccc(Cl)cc1`, the “activity change, positive = activation” value is -30.3%.

For `CC[C@@H](c1ccccc1)n1c(=O)n2n(c1=O)[C@H]1[C@H](O)[C@H]3O[C@@H]3/C(=N/OCc3ccccc3)[C@@H]1CC2`, the activity change, positive = activation is -33.4% [at 11.4 µM].

In the case of `COC(=O)C/C=C\[C@@H](C)[C@@H](/C=N\O[C@@H]1O[C@H](COC(C)=O)[C@H](OC(C)=O)[C@H](OC(C)=O)[C@H]1OC(C)=O)OC`, the activity change, positive = activation was -32.3% [at 11.4 µM].
